For some assays here: Results with a measured potency or affinity are listed apart. The source made the active and inactive calls. No rule for the calls is given here.
What follows are molecules tested against Plasmodium falciparum protein kinase 6 (PK6, PF3D7_1337100) (UniProt Q8IDW1) (assay: PfPK6 kinase inhibitors, biochemical, TCAMS library (AID 1159586)). Details: recombinant PfPK6, Kinase-Glo ATP depletion luminescence.
Chain of Plasmodium falciparum protein kinase 6 (PK6, PF3D7_1337100) (Q8IDW1 1-305): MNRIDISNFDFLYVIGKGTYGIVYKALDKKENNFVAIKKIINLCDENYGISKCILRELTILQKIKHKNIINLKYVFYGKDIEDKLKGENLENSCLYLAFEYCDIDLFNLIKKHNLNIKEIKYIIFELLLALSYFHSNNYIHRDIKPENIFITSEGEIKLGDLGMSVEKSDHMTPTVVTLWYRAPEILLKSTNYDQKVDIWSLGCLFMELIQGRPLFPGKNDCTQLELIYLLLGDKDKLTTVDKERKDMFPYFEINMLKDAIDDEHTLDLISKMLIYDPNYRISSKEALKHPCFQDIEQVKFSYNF

outcome, inactive:
O=C1COc2ccc3ccccc3c21
Cc1cccc2[nH]c(-c3cccc(-c4cccc(CNCC5CCCO5)c4)c3)nc12 (stereo not given)
CCCCCCN1CCC(CNCc2cccc([N+](=O)[O-])c2)CC1
O=C(NCCc1ccccc1)[C@H](Cc1ccccc1)Nc1ccnc(NCC2CCCCC2)n1
CCOC(=O)c1cn(CC)c2cc(N(C)CCc3ccc(OC)c(OC)c3)c(F)cc2c1=O
O=C(Nc1cccc(CN2CCCN(Cc3cccc(Cl)c3)CC2)c1)c1ccc(-c2ccccc2)cc1
C=CCC(C(=O)Nc1ccnc2ccc(OC)cc12)C1CCN(CCCCCCC)CC1 (stereo not given)
O=C(C=Cc1ccc(Cl)c(Cl)c1)NCCCCCN1CCC(CCNC(=O)c2ccc3c(c2)OCO3)CC1
COc1cc2ncnc(Nc3ccc4nc(Cc5ccccc5)[nH]c4c3)c2cc1OC
COc1ccc(-n2nc(C(=O)NCc3ccccc3OC)c3ccccc3c2=O)cc1
CCc1ccccc1OCCCON1C(N)=NC(N)=NC1(C)C
CC(C)c1cc2c(ccc3nc(N)nc(N)c32)[nH]1
Cc1cc(N2CCCCC2)nc2ccc(NC(=O)c3cncc(Br)c3)cc12
CC1CCN(CCNC(=O)c2ccc3c(=O)n(Cc4ccc(Cl)cc4)c(=S)[nH]c3c2)CC1
CCC[C@@H]([C@@H](CC(C)C)C(=O)N[C@H](C(=O)Nc1nccs1)C(C)(C)SCCNC(=O)OCC)N(O)C=O
COc1ccc(NC(=O)N2CCc3ccc(OCCN(C(C)C)C(C)C)cc32)cc1C(F)(F)F
c1ccc2nc(NCCCCCCCCNc3ccc4ccccc4n3)ccc2c1
O=C(Nc1cccc(-c2cccc(-c3nc4ccc(F)cc4[nH]3)c2)c1)Nc1ccc(F)c(F)c1F
Cc1ccc(C2=NNC3(S2)C(=O)N(C)c2ccccc23)cc1 (stereo not given)
Cc1c(N)ccc2[nH]c(-c3ccc(N)cc3)nc12
Fc1cccc(Nc2nc(NCc3ccc(Cl)c(Cl)c3)nc(Nc3cccc(F)c3)n2)c1
CC1(C)N=C(NC(=O)c2ccc([N+](=O)[O-])cc2)N=C(N)N1OCc1ccc2ccccc2c1
O=[N+]([O-])c1cccc(C=NNc2ccnc3cc(F)ccc23)c1
CC(C)OC(=O)c1ccccc1S(N)(=O)=O
COc1ccc(CC(=O)NC2CCN(c3ccnc4cc(Cl)ccc34)C2)cc1 (stereo not given)
Cc1nc2nc(N)nc(N)c2c(C)c1Cc1ccc(C#N)cc1
COc1ccc(S(=O)(=O)N2CCC3(CC2)OCC(=O)NC3c2ccc(Cl)c(Cl)c2)cc1 (stereo not given)
COC(=O)c1ccc(OCC(C)NCC(O)c2cccc(C(F)(F)F)c2)cc1 (stereo not given)
COc1ccc2nccc([C@@H](O)CN3CCC(NC(=O)/C=C/c4ccc5ccccc5n4)CC3)c2c1
COc1ccc2nccc([C@@H](O)CN3CCC(NCCNc4ccccn4)CC3)c2c1
CS(=O)(=O)c1ccc(CCNCc2ccc(-c3ccc(CN(C(=O)C4CC(=O)c5ccccc54)C4Cc5ccccc5C4)cc3)nc2)cc1 (stereo not given)
Cc1c(C)c2c(c(C)c1O)CC[C@@](C)(C(=O)N1CCC(CCN3CCC(c4c[nH]c5ccccc45)CC3)CC1)O2
Cc1noc(C)c1S(=O)(=O)N(C)Cc1ccc(-c2ccc(Cl)cc2)o1
CCC(C)(CC)C(=O)n1ncc2c3c(N)nc(N)nc3ccc21
Clc1ncccc1-c1nc(NCCC(c2ccccc2)c2ccccc2)no1
CCCCCCN1CCCN(Cc2ccc(C(=O)Nc3cccc(CC)c3)cc2)CC1
Cc1ccc(NC(=S)N2CCCN(CCCCCNC(=O)/C=C/c3ccc(Cl)c(Cl)c3)CC2)cc1Cl
CCOc1cc(C(=O)NCc2cc(Cl)cc(Cl)c2)ccc1-c1nc2ccc(Cl)cc2[nH]1
COc1cc(C(F)(F)F)cc2[nH]c(CNCCCNc3nc4ccccc4[nH]3)cc12
NC1=Nc2ccc(Cl)cc2C1(O)c1ccccc1 (stereo not given)

The molecules below were run against Protein kinase 7 (PK7), Plasmodium falciparum 3D7 (PF3D7_0213400) (UniProt Q7YTF7) (assay: inhibition of Plasmodium PK7 catalytic activity – biochemical, TCAMS antimalarial set, Kinase-Glo luminescence (AID 1159587)). Details: recombinant PfPK7, Kinase-Glo ATP depletion luminescence.
Chain of Protein kinase 7 (PK7), Plasmodium falciparum 3D7 (PF3D7_0213400) (Q7YTF7 1-343): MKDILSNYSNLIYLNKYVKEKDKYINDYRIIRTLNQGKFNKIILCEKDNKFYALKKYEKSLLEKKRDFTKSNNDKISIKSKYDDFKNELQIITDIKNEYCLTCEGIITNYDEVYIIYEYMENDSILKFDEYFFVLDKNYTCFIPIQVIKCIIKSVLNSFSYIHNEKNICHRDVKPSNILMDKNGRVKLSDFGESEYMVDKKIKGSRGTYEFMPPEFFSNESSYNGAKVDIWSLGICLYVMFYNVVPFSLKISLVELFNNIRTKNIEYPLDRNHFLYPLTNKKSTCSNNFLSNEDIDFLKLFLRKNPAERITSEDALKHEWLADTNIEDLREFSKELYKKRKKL

outcome, inactive:
O=C1COc2ccc3ccccc3c21
Cc1cccc2[nH]c(-c3cccc(-c4cccc(CNCC5CCCO5)c4)c3)nc12 (stereo not given)
CCCCCCN1CCC(CNCc2cccc([N+](=O)[O-])c2)CC1
O=C(NCCc1ccccc1)[C@H](Cc1ccccc1)Nc1ccnc(NCC2CCCCC2)n1
CCOC(=O)c1cn(CC)c2cc(N(C)CCc3ccc(OC)c(OC)c3)c(F)cc2c1=O
O=C(Nc1cccc(CN2CCCN(Cc3cccc(Cl)c3)CC2)c1)c1ccc(-c2ccccc2)cc1
C=CCC(C(=O)Nc1ccnc2ccc(OC)cc12)C1CCN(CCCCCCC)CC1 (stereo not given)
O=C(C=Cc1ccc(Cl)c(Cl)c1)NCCCCCN1CCC(CCNC(=O)c2ccc3c(c2)OCO3)CC1
COc1cc2ncnc(Nc3ccc4nc(Cc5ccccc5)[nH]c4c3)c2cc1OC
COc1ccc(-n2nc(C(=O)NCc3ccccc3OC)c3ccccc3c2=O)cc1
CCc1ccccc1OCCCON1C(N)=NC(N)=NC1(C)C
CC(C)c1cc2c(ccc3nc(N)nc(N)c32)[nH]1
Cc1cc(N2CCCCC2)nc2ccc(NC(=O)c3cncc(Br)c3)cc12
CC1CCN(CCNC(=O)c2ccc3c(=O)n(Cc4ccc(Cl)cc4)c(=S)[nH]c3c2)CC1
CCC[C@@H]([C@@H](CC(C)C)C(=O)N[C@H](C(=O)Nc1nccs1)C(C)(C)SCCNC(=O)OCC)N(O)C=O
COc1ccc(NC(=O)N2CCc3ccc(OCCN(C(C)C)C(C)C)cc32)cc1C(F)(F)F
c1ccc2nc(NCCCCCCCCNc3ccc4ccccc4n3)ccc2c1
O=C(Nc1cccc(-c2cccc(-c3nc4ccc(F)cc4[nH]3)c2)c1)Nc1ccc(F)c(F)c1F
Cc1ccc(C2=NNC3(S2)C(=O)N(C)c2ccccc23)cc1 (stereo not given)
Cc1c(N)ccc2[nH]c(-c3ccc(N)cc3)nc12
Fc1cccc(Nc2nc(NCc3ccc(Cl)c(Cl)c3)nc(Nc3cccc(F)c3)n2)c1
CC1(C)N=C(NC(=O)c2ccc([N+](=O)[O-])cc2)N=C(N)N1OCc1ccc2ccccc2c1
O=[N+]([O-])c1cccc(C=NNc2ccnc3cc(F)ccc23)c1
CC(C)OC(=O)c1ccccc1S(N)(=O)=O
COc1ccc(CC(=O)NC2CCN(c3ccnc4cc(Cl)ccc34)C2)cc1 (stereo not given)
Cc1nc2nc(N)nc(N)c2c(C)c1Cc1ccc(C#N)cc1
COc1ccc(S(=O)(=O)N2CCC3(CC2)OCC(=O)NC3c2ccc(Cl)c(Cl)c2)cc1 (stereo not given)
COC(=O)c1ccc(OCC(C)NCC(O)c2cccc(C(F)(F)F)c2)cc1 (stereo not given)
COc1ccc2nccc([C@@H](O)CN3CCC(NC(=O)/C=C/c4ccc5ccccc5n4)CC3)c2c1
COc1ccc2nccc([C@@H](O)CN3CCC(NCCNc4ccccn4)CC3)c2c1
CS(=O)(=O)c1ccc(CCNCc2ccc(-c3ccc(CN(C(=O)C4CC(=O)c5ccccc54)C4Cc5ccccc5C4)cc3)nc2)cc1 (stereo not given)
Cc1c(C)c2c(c(C)c1O)CC[C@@](C)(C(=O)N1CCC(CCN3CCC(c4c[nH]c5ccccc45)CC3)CC1)O2
Cc1noc(C)c1S(=O)(=O)N(C)Cc1ccc(-c2ccc(Cl)cc2)o1
CCC(C)(CC)C(=O)n1ncc2c3c(N)nc(N)nc3ccc21
Clc1ncccc1-c1nc(NCCC(c2ccccc2)c2ccccc2)no1
CCCCCCN1CCCN(Cc2ccc(C(=O)Nc3cccc(CC)c3)cc2)CC1
Cc1ccc(NC(=S)N2CCCN(CCCCCNC(=O)/C=C/c3ccc(Cl)c(Cl)c3)CC2)cc1Cl
CCOc1cc(C(=O)NCc2cc(Cl)cc(Cl)c2)ccc1-c1nc2ccc(Cl)cc2[nH]1
COc1cc(C(F)(F)F)cc2[nH]c(CNCCCNc3nc4ccccc4[nH]3)cc12
NC1=Nc2ccc(Cl)cc2C1(O)c1ccccc1 (stereo not given)

Reference: PubChem BioAssay
